Among all 45,000 compounds or so, about 65 (0.1%) were called active. This is one part of a sample in which actives are shown more often than they occur. Calls follow the shape of the dose curve; as a rule, active = well fitted activation curve with a large enough effect; inconclusive = small, poorly fitted or top-dose-only effect; inactive = no such curve, though single readings can be large or run the other way.
What follows are molecules tested against Galactocerebrosidase (Homo sapiens) (UniProt P54803) (assay: A Novel Cell-Based Assay to Identify Small Molecules for B -Galactocerebrosidase). Details: 145M-Twi-hGALC-G270D cells (Twitcher mouse brain line with human GALC G270D), HMU-beta-Gal fluorescence, 48 h; series mostly up to 57.5 µM.
From the text: Lysosomal storage diseases (LSDs) are caused by genetic mutations in genes encoding proteins important for normal lysosomal function. Globoid cell leukodystrophy (GLD), mostly known as Krabbe disease, is a prototype of the neurological LSDs caused by deficiency of beta-galactocerebrosidase (GALC). In brain specimens of GLD patients, psychosine levels are substantially elevated. At elevated concentrations, psychosine becomes cytotoxic to neuronal cells, particularly to oligodendrocytes (OLG), neural cells responsible for myelin formation. Therefore, the biochemical disturbances in GLD are manifested by different degrees of brain demyelination resulting in a broad spectrum of neurological manifestations. Most of the FDA-approved therapies are based on enzyme replacement therapeutic (ERT) agents, which treat non-neurological symptoms of Gaucher disease, Fabry disease, few mucopolysaccharidoses and Pompe disease. Unfortunately, in GLD, a primarily neurological LSD, ERT agents, as large molecular weight molecules unable to cross the blood-brain barrier, which makes this an inefficacious therapeutic approach. In GLD, increasing the residual GALC activity just above the critical threshold (~10% of wild type enzymatic activity), the cytotoxic levels of psychosine will be reduced, avoiding the OLGs apoptosis and the subsequent demyelination process. This will translate in disease stabilization and amelioration of GLD patient symptoms.
A cell-based assay in 1,536-well plate format was developed to implement a quantitative high-throughput screening (qHTS) assay using GLD-disease relevant cells to identify small molecules that produce enhancements of the residual enzymatic activity levels of mutants GALC found and prevalent in GLD patients. Compounds that are active may therefore have some therapeutic application for GLD. After the treatment of live cells for a determined period, using a fluorescent GALC specific substrate, the mutant residual GALC activity is measured. This cell-based qTHS assay was used to screen part of the MLPCN library for small molecule able to increase the mutant GALC enzymatic activity. In this assay, increased fluorescent signal corresponds to enhanced levels of mutant GALC residual enzymatic activity. Activation is the desired outcome for this assay.
NIH Chemical Genomics Center [NCGC]
NIH Molecular Libraries Probe Centers Network [MLPCN]
Assay Submitter (PI): Gustavo Maegawa MD,PhD, University of Florida, Gainesville, FL
2)#Two cell lines were established for the assay: 145M-Twi-hGALC-G270D (brain-derived Twitcher cell line stably expressing human GALC-G270D) and 145M-Twi-hGALC-WT (same 145M-Twi stably expressing human GALC wild type). The Twitcher is the murine C57B/6 model for GLD with naturally occurring homozygous nonsense GALC mutation. The 145M-Twi cell line was established at Maegawa lab (Ribbens J et al 2014).
a.#Media: DMEM/F12 (1:1) with 10% fetal bovine-serum (FBS) with penicillin/streptomycin (PS-1X - 100 I.U./mL of penicillin+100 ug/mL of streptomycin).
b.#The 6-Hexadecanoylamino-4-methylumbelliferyl-b-D-galactoside (HMU-B-gal) substrate was prepared as per Wiederschain et al 1992. Using 20-mL borosilicate tubes, 2.20 mg of HMU-b-Gal was added in each tube to prepare substrate-film with a final air-nitrogen stream evaporation to remove all diluent solvents.
c.#The HMUb-Gal substrate buffer consists of 0.2 M Na2HPO4 (sodium phosphate dibasic)/ 0.1 M Citric Acid with the pH adjusted to 5.2 using HCl. Sodium Azide at 0.02% and Sodium Taurocholate (NaTC) at 1 mg/mL were added to this substrate buffer.
d.#The HMU-b-Gal stopping buffer consist of 0.5 M NaHCO3 (sodium bicarbonate) /0.5 M Na2CO3 (sodium carbonate). […] Triton X-100 at 0.25% was added.
4)#Preparation of HMU-b-Gal substrate tubes
Adding 18.6 mL of the HMUb-Gal substrate buffer to each 20-mL tube (2.20 mg of HMU-b-Gal) will reach a concentration of 0.2 mM. Vortex well the tube until the solution is fully homogenized (clear cloudy solution). […]
Also: nearly all actives have a fitted effect of over 65% in size.

Galactocerebrosidase (Homo sapiens), sequence (P54803 whole entry G286D): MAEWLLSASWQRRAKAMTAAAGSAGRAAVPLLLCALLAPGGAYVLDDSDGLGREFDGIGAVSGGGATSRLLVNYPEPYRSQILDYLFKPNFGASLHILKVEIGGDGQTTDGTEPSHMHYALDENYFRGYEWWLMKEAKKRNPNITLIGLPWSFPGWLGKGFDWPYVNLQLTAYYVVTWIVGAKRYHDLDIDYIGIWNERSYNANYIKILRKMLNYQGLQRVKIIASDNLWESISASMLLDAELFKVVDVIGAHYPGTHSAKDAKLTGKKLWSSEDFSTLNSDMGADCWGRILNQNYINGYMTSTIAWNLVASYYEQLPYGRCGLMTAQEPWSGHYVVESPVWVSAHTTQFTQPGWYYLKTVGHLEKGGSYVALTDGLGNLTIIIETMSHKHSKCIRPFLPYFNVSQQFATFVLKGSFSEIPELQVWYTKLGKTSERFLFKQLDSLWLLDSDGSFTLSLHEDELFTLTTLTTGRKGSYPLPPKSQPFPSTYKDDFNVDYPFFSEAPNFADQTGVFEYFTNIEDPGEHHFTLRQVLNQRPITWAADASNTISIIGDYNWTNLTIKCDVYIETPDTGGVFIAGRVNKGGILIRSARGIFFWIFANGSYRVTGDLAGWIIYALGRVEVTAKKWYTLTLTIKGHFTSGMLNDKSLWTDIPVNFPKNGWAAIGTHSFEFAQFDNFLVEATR

Potency, inactive:
Cc1ccc(-c2nnc3c4ccccc4c(C)nn23)cc1NC(=O)c1cccc(Br)c1
CCOc1ccc(-c2cc3c(=O)n(CC(=O)NCc4ccc(OC)cc4)ccn3n2)cc1
O=C(O)c1c(CNCc2cccc(F)c2)c2ccccc2n1Cc1ccccc1
COc1cccc(NC(=O)CCNS(=O)(=O)c2ccc3c(c2)oc(=O)n3C)c1
CCc1ccc(-n2nc(C)c3c(C)cc(=O)n(CC(=O)Nc4ccc(F)cc4C)c32)cc1
CC(C)(C)C1CCc2c(sc(NC(=O)c3ccccc3F)c2C(=O)N2CCCCC2)C1 (centres undefined)
CCOC(=O)c1ccc(-c2ccc(/C=C(\C#N)C(=O)Nc3ccc(C)cc3)o2)cc1
Cc1ccc2cccc(NC(=O)c3ccc(OC(C)C)cc3)c2n1
CCCCOCCOC(=O)c1cccnc1
CCOc1ccccc1NC(=O)CCS(=O)(=O)c1cccc2nsnc12
CCOc1ccc(Nc2nc3c(S(=O)(=O)c4cccc(Cl)c4)nnn3c3ccsc23)cc1
COc1ccc(S(=O)(=O)c2cn(C)c3cc(N4CCCCC4)c(F)cc3c2=O)cc1
O=C(CCS(=O)(=O)c1ccc2c(c1)NC(=O)CO2)Nc1cccc(C(F)(F)F)c1
CC(=O)c1ccc(NC(=O)CSc2nc(-c3ccccc3F)nc3c2c(=O)n(C)c(=O)n3C)cc1
CCOc1ccc(N(CC)S(=O)(=O)N2CCCC(C(=O)Nc3ccc(C(C)=O)cc3)C2)cc1 (centres undefined)
CCOC(=O)c1cc2c(=O)n3ccccc3nc2n(CC2CCCO2)c1=NC(=O)c1ccccc1Br (centres undefined)
COCCNC(=O)CCCN1C(=O)c2ccccc2Sc2ncccc21
Cc1ccc(O)c(NC(=O)c2cc(-c3ccc(F)cc3)no2)c1
COc1ccc(S(=O)(=O)NCC(c2ccc(N(C)C)cc2)N2CCc3ccccc32)cc1OC (centres undefined)
CCc1ccc(NC(=O)CCCc2nnc3n(CCCOC)c(=O)c4sccc4n23)cc1
Cc1ccc2c(c1)-c1c(cnn1CC(=O)Nc1ccccc1C#N)CO2
O=C(NCCc1ccccc1)C(=O)NCC(c1ccco1)S(=O)(=O)c1ccccc1 (centres undefined)
CCOC(=O)Cn1c(=O)n(C2CCCCC2)c2nc(-c3cccc(OC)c3)nc(C(N)=O)c21
CCOc1ccc(N(C)S(=O)(=O)c2cc(-c3cnc(C)o3)ccc2OC)cc1
CCc1ccc2ncc3c(-c4ccc(C)cc4)nn(CC(=O)NCc4ccccc4)c3c2c1
COc1ccc(-c2cn3c(n2)sc2cc(C(=O)Nc4ccc(F)cc4)ccc23)cc1
COc1cc(Cl)c(NC(=O)CC(C)S(=O)(=O)c2cc3c(cc2C)NC(=O)CO3)c(OC)c1 (centres undefined)
COc1cc(C(=O)NCCS(=O)(=O)N2CCN(c3ccccc3)CC2)cc(OC)c1OC
Nc1ncc(S(=O)(=O)Nc2ccc(OC(F)(F)F)cc2)cn1
Cc1ccc(C)c(Cn2c(CCCNC(=O)C3CCCCC3)nc3ccccc32)c1
COc1ccc(CNC(=O)CC2Oc3ccc(C)cc3NC2=O)cc1 (centres undefined)
CCN(CCCNC(=O)CSc1cc(=O)n(C)c2cc(Cl)ccc12)c1cccc(C)c1
COc1ccc(OCC(=O)Nc2cccc(C(=O)OCc3cc(=O)n4nc(C)sc4n3)c2)cc1
NC(=O)C1CCN(C(=O)c2cccc(NC(=O)c3nsc4ccccc34)c2)CC1
Cc1ccccc1C(=O)Nc1nnc(S(=O)(=O)N(C)c2ccc(Cl)cc2)s1
CCCCN(CC)C(=O)c1c[nH]c2ccc(S(=O)(=O)Nc3cccc(OC)c3)cc2c1=O
Cc1c(C(=O)N2CCCC2)oc2c1-c1nn(CC(=O)NCc3ccc(OC(C)C)cc3)cc1CC2
O=C(CN1C(=O)c2cccnc2Oc2ccc(Cl)cc21)NCCc1ccccc1
Cc1cccc(Nc2cc(C)nc(-n3nc(C)cc3C)n2)c1
COC(=O)c1cc(NC(=O)CCc2c(C)nc3c4c(C)cc(C)nc4nn3c2C)cc(C(=O)OC)c1
CCOc1ccc(NC(=O)c2cn(C3CCCCC3)c(=O)c3c2c2ccccc2n3C)cc1
Cc1ccc(Cn2cc(CCC(=O)NCc3ccc(OC(C)C)cc3)c3ccccc32)cc1
CCc1cnc2c(c1SCC(=O)c1ccccc1)c(=O)n(C)c(=O)n2C
Cc1ccccc1OCc1nc2c3cnn(-c4ccccc4F)c3ncn2n1
O=C(Nc1cccc(Cl)c1)c1csnn1
COc1ccc(C2C(=O)N(C3CCCCC3)CC(=O)N2Cc2ccccc2Cl)cc1OC (centres undefined)
O=C(Nc1ccc(OC(F)(F)F)cc1)C1CCCN(S(=O)(=O)c2ccc(Br)s2)C1 (centres undefined)
COc1ccc(-c2cc(-c3ccc(F)cc3)nc3c2COc2ccccc2-3)cc1
O=C(CCCCn1c(=O)c2ccccc2n(CC(=O)Nc2cccc(C(F)(F)F)c2)c1=O)NCc1ccc2c(c1)OCO2

From PubChem BioAssay AID1159614 (National Center for Advancing Translational Sciences (NCATS), 2016)
